# Measurements reported in PubChem BioAssay (Tox21).
# Where “and” joins values, the source holds several entries; their conditions need not be identical. Identical values can stand only once. Inconclusive results are not listed. Entries that show only a call come without a potency. Some structures have more than one record in an assay (separate samples or runs), and their calls can disagree. Calls of active or inactive are those of the source. Unless noted, calls follow the shape of the dose curve; as a rule, active = well fitted curve in the direction sought with a large enough effect in the repeat runs; inconclusive = weak or mixed curves; inactive = no such curve, though single readings can be large; an effect the other way counts as inactive or inconclusive.
# Columns and labels:
# [1] = qHTS assay to identify small molecule agonists of the vitamin D receptor (VDR) signaling pathway - cell viability counter screen (AID 743224); also: series mostly up to about 63 µM; nearly all actives have a fitted effect of over 50% in size
# Outline: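 Cells: VDR-bla, 2,000/well, settled 4 h. Treatment: compounds in DMSO, 16 h, 37C/5% CO2. Readout: CellTiter-Glo luminescence after 30 min RT.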
# [2] = qHTS assay to identify small molecule antagonists of the vitamin D receptor (VDR) signaling pathway - cell viability counter screen (AID 743225); also: nearly all actives have a fitted effect of over 50% in size; also: potency is read from the fitted curve at half-maximal effect
# Outline: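 VDR-UAS-bla HEK 293T cells were plated and incubated 4 h at 37C, then dosed with compound plus 3 nM (final) 1-alpha,25-dihydroxyvitamin D3 for 16 h. After the 2 h beta-lactamase read, viability in the same wells was read as CellTiter-Glo luminescence after 30 min at room temperature.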
# [3] = qHTS assay to identify small molecule agonists of the NFkB signaling pathway - cell viability counter screen (AID 1159515; calls by dose curve; also: series mostly up to about 61 µM; nearly all actives have a fitted effect of over 55% in size)
# Outline: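 Cells are seeded (2,000 NFkB-bla ME-180 per well), rested overnight, and dosed with DMSO-dissolved compounds for 5 hr at 37 C. Viability is then read by CellTiter-Glo luminescence after 30 min at room temperature.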
# [4] = qHTS assay to identify small molecule agonists of the endoplasmic reticulum stress response signaling pathway (AID 1159516; active = well fitted activation curve with a large enough effect in the signal ratio in the repeat runs, not every such curve was filed as active; the % refers to the signal ratio)
# Outline: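 Cells are seeded at 1,500 per well and incubated overnight. Compounds in DMSO are added for 5 hr at 37 C, then beta-lactamase FRET substrate for 2 hr at room temperature, and fluorescence at 460 and 530 nm is measured.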
# [5] = qHTS assay to identify small molecule agonists of the endoplasmic reticulum stress response signaling pathway - cell viability counter screen (AID 1159517; calls by dose curve;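 also: HeLa cells carrying an ER stress response element beta-lactamase reporter; series mostly up to about 61 µM; nearly all actives have a fitted effect of over 50% in size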)
# Outline: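 ESRE-bla HeLa cells (1,500/well) were plated overnight at 37 C and exposed to compounds for 5 hr. After the 2 hr beta-lactamase substrate read, CellTiter-Glo went into the same wells, and luminescence was read after 30 min at room temperature.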
# [6] = qHTS assay to identify small molecule antagonists of the retinoid-related orphan receptor gamma (ROR-gamma) signaling pathway - cell viability counter screen (AID 1159520); also: nearly all actives have a fitted effect of over 50% in size
# Outline: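 Cytotoxicity was read from cellular ATP (CellTiter-Glo luminescence) after 16 hr at 37 C with 1 uM doxycycline induction. The inducer was added 2 hr after compound transfer to Tet-on ROR gamma CHO cells.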
# [7] = molecular target: Nuclear receptor ROR-gamma (Homo sapiens) (UniProt P51449); experiment: qHTS assay to identify small molecule antagonists of the retinoid-related orphan receptor gamma (ROR-gamma) signaling pathway (AID 1159521)
# Outline: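 Tet-on ROR-gamma CHO cells with ROR response element-luciferase reporter; compounds added 2 hr before 1 uM doxycycline induction, then 16 hr at 37 C. Antagonism scored as decreased ONE-Glo luminescence.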
# [8] = qHTS assay to identify small molecule agonists of the AP-1 signaling pathway - cell viability counter screen (AID 1159525; calls by dose curve; also: nearly all actives have a fitted effect of over 55% in size)
# Outline: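 Intracellular ATP by Cell Titer Glo luminescence (30 min, RT) in the same ME-180 AP-1-bla wells after the 5 h compound exposure at 37 °C. Normalised to tetra n-octyl ammonium bromide and DMSO controls.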
# [9] = qHTS assay to identify small molecule agonists of the AP-1 signaling pathway (AID 1159526; calls by dose curve)
# [10] = molecular target: Retinoic acid receptor RXR-alpha (Homo sapiens) (UniProt P19793); experiment: qHTS assay to identify small molecule agonists of the RXR signaling pathway (AID 1159527; calls by dose curve; also: nearly all actives have a fitted effect of over 35% in size)
# Sequence of Retinoic acid receptor RXR-alpha (Homo sapiens) (P19793 whole entry, looked up): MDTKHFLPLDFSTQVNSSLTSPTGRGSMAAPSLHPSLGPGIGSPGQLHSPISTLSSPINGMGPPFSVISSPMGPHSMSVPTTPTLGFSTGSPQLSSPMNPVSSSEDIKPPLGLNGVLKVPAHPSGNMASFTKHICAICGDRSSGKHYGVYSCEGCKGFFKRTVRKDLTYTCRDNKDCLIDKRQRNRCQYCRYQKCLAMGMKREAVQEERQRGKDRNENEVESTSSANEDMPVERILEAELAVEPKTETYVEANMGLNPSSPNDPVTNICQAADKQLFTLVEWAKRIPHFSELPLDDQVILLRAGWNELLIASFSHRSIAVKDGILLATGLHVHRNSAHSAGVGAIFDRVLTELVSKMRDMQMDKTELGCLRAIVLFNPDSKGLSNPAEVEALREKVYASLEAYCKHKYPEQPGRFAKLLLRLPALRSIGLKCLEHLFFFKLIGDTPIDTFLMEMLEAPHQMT
# Outline: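 GeneBLAzer RXR-alpha-UAS-bla HEK 293T cells in 2% charcoal-stripped FBS medium were exposed to compounds for 16 hr at 37 C in agonist mode. Beta-lactamase reporter read as 460/530 nm FRET ratio after 2 hr substrate loading.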
# [11] = qHTS assay to identify small molecule agonists of the RXR signaling pathway - cell viability counter screen (AID 1159529)
# Outline: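 RXR-alpha-UAS-bla HEK 293T cells in medium with 2% charcoal-stripped FBS were pre-incubated 5 hr, then compound-treated 16 hr at 37 C. Viability was read by CellTiter-Glo luminescence in the same wells as the beta-lactamase assay, with tetraoctyl ammonium bromide as positive control.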
# [12] = qHTS assay to identify small molecule antagonists of the retinoid acid receptor (RAR) signaling pathway - cell viability counter screen (AID 1159551); also: nearly all actives have a fitted effect of over 35% in size
# Outline: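 Cells (C3RL4) are plated, incubated overnight, dosed with compound in DMSO, then given retinol at 1 uM final. After 6 h at 37 C, CellTiter-Glo is added and luminescence read following 30 min at room temperature.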
# [13] = qHTS assay to identify small molecule antagonists of the retinoic acid receptor (RAR) signaling pathway (AID 1159552; also: nearly all actives have a fitted effect of over 50% in size)
# Outline: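 Retinol signaling pathway inhibitors screened in C3RL4 RARE-luciferase reporter cells seeded overnight at 37 C, then compounds added with 1 uM (final) retinol as pathway substrate. After 6 hr at 37 C, luciferase luminescence read after 30 min at room temperature.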
# [14] = qHTS assay to identify small molecule agonists of the retinoic acid receptor (RAR) signaling pathway (AID 1159553)
# Outline: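 Seed C3RL4 reporter cells at 1,000 per well and incubate overnight at 37 C. Add compounds in DMSO, incubate 6 hr. Add luciferase reagent, wait 30 min at room temperature, read luminescence.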
Compound,Potency [1],Potency [2],Potency [3],Potency [4],Potency [5],Potency [6],Potency [7],Potency [8],Potency [9],Potency [10],Potency [11],Potency [12],Potency [13],Potency [14]
Cc1ccc2c(C)cccc2c1,inactive,inactive,inactive,inactive,inactive,inactive,inactive,inactive,inactive,inactive,inactive,inactive,inactive,inactive
COc1cc(C[C@@H](C)N)c(OC)cc1Br,inactive,inactive,inactive,inactive,inactive,inactive,inactive,inactive,inactive,inactive,inactive,inactive,inactive,inactive
CCCCC#N,inactive,inactive,inactive,inactive,inactive,inactive,inactive,inactive,inactive,inactive,inactive,inactive,inactive,inactive
C#CC(O)(C=CCl)CC (stereo not given),inactive,inactive,inactive,inactive,inactive,inactive,inactive,inactive,inactive,inactive,inactive,inactive,inactive,inactive
C=CC(=O)OCC,inactive,inactive,inactive,inactive,inactive,inactive,inactive,inactive,inactive,inactive,inactive,inactive,inactive,inactive
COC(=O)C1(O)c2ccccc2-c2ccccc21,inactive,inactive,inactive,inactive,inactive,inactive,inactive,inactive,inactive,inactive,inactive,inactive,inactive,inactive
C1CS1,inactive,inactive,inactive,inactive,inactive,inactive,inactive,inactive,inactive,inactive,inactive,inactive,inactive,inactive
CCCCCBr,inactive,inactive,inactive,inactive,inactive,inactive,inactive,inactive,inactive,inactive,inactive,inactive,inactive,inactive
C[C@H](N)[C@H](O)c1ccc(O)c(O)c1,inactive,inactive,inactive,inactive,inactive,inactive,inactive,inactive,inactive,inactive,inactive,inactive,inactive,inactive
FC(F)OC(F)(F)C(F)Cl (stereo not given),inactive,inactive,inactive,inactive,inactive,inactive,inactive,inactive,inactive,inactive,inactive,inactive,inactive,inactive
C=C(C)C(=O)OCCCCOC(=O)C(=C)C,inactive,inactive,inactive,inactive,inactive,inactive,inactive,inactive,inactive,inactive,inactive,inactive,inactive,inactive
CNC(=O)Oc1cccc(N=CN(C)C)c1,inactive,inactive,inactive,inactive,inactive,inactive,inactive,inactive,inactive,inactive,inactive,inactive,inactive,inactive
CCCCOC(=O)CCC(=O)OCCCC,inactive,inactive,inactive,inactive,inactive,inactive,inactive,inactive,inactive,inactive,inactive,inactive,inactive,inactive
C[C@H]1O[C@H](OC2[C@@H](O)[C@@H](O)C(O)[C@H](O)[C@H]2O)[C@@H](N)C[C@@H]1N=C(N)C(=O)O (stereo not given in full),inactive,inactive,inactive,inactive,inactive,inactive,inactive,inactive,inactive,inactive,inactive,inactive,inactive,inactive
CCCCCCCCCCCCN(C)C,inactive,inactive,inactive,inactive,inactive,inactive,inactive,inactive,inactive,inactive,inactive,inactive,inactive,inactive
c1ccc2c(c1)sc1ccccc12,inactive,inactive and 19 µM (active),inactive,inactive,inactive,inactive,inactive,inactive,inactive,inactive,inactive,inactive,inactive,inactive
CCN(C(C)=O)c1cccc(-c2ccnc3c(C#N)cnn23)c1,inactive,inactive,inactive,inactive,inactive,inactive,inactive,inactive,inactive,inactive,inactive,inactive,inactive,inactive
C=CC(C)(CCC=C(C)C)OC(=O)c1ccccc1N (stereo not given),inactive,inactive,inactive,inactive,inactive,inactive,inactive,inactive,inactive,inactive,inactive,inactive,inactive,inactive
CC(Cl)C(=O)O (stereo not given),inactive,,inactive,inactive,inactive,inactive,inactive,inactive,inactive,inactive,inactive,inactive,inactive,inactive
